Experimental data: the supplement of paper PMC11417369
In all, about 25,000 sequences were measured (“ln(normalized median fluorescence intensity)”: median about 7.1, highest 2% from about 10 on). The full list was thinned out, with the highest values kept by preference.

These sequences were tested on PfSIP2 AP2 domain 1 (GST-tagged) (assay: gcPBM binding intensity (ln(normalized median fluorescence intensity)); higher = stronger DNA binding).
How it was run: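 In this array assay, P. falciparum DNA-binding domains with a GST tag, expressed in E. coli, were applied for 1 h to primer-extended double-stranded 36-bp intergenic genomic probes and negative controls on an Agilent 4 × 180k array. Bound protein was visualised with Alexa488 anti-GST antibody at 488 nm. Binding intensity is the highest Masliner-normalised natural-log median intensity across replicate spots of either probe orientation.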

Sequence	gcPBM binding intensity (ln)
AAATAATTAGAAATAGTGCACATAATTAAGGGATAC	10.1
ATATTATATATATAGGTGCGAGTATTTTATAAATAT [GTGCAC_site9889]	9.06
TAAAAAAAATCATTCACACATATATGAAAAAAAAAA [CACACA_site5546]	6.72
TACTGTATTATAATTATGATTGACGAAATTAAAAAT [GTGCAC_negctrl_site358]	6.91
ATATATATATATATAACACACGTGTATTTATCTGTA [CACACA_site5922]	9.33
CAATATTTGTTATGGGTGCAAACCGCATATATATAA [GTGCAC_site9543]	11
TGATTATTATAATTTAGTACATAATATTTTATATAA [XGTACX_site6125]	7.07
AAACATTTATCAATGAATCTTTTAATAAGTGTAAAG [XGTACX_negctrl_site80]	6.79
TTTTCTAAATAAATAGTGCATTTATTATATATACAT [GTGCAC_site9766]	9.15
GTACACCTATAATATACACACAACAAATATGCACAT [CACACA_site6603]	8.84
ATTTTGTGTAGTGATGCATGTTATATATATATTTGA [TGCATGCA_site422]	7.33
ACATGTTCATAATTTTGTACATATTTTTATGAACAT [XGTACX_site3976]	7.12
TTATTTAAAAAATTTTTAAATATACAAAAAAAAAAA [TGCATGCA_negctrl_site464]	6.88
ACACATTATAACAAGGTGCAATTTTTATACACATGT [GTGCAC_site9866]	10.4
AAAAAAAAAAACAATACATGCATAATATTAATAAAA [TGCATGCA_site913]	6.96
TGTTATTTTAAAAAAAAAATTATTAACTTAAAAAAA [CACACA_negctrl_site1641]	6.68
TATATATATATATGTGCACACATAAAGATATTATTT [CACACA_site3734]	9.38
TTTTTATGGACTATGGTGCATTATATATAAATGAAA [GTGCAC_site9557]	10.6
AAATGAAAAATAAGGAAAAAAAAAAAAAAAAAAAAA [CACACA_negctrl_site1715]	6.88
TATCTTCATATATGGTGTACAGATTTTTTTTTTTTT [XGTACX_site5545]	7.26
ATATATATATATATTGCACACATATAAATATATATA [CACACA_site8167]	9.22
CCAACATGCCCACGCACACACAAAAAAAGCATGCAT [CACACA_site4217]	7.23
CTTGGGAAGTATTCAGTGCAAAATATAAGCAGGTCA [GTGCAC_site9758]	7.75
TATTATTAATATGTATGGTTGTAATCTGTGTCTCCT [TGCATGCA_negctrl_site190]	7.12

Sequence	gcPBM binding intensity (ln)
TATAAGGCAATAATAGTGCACTAAGATATATAATGA	10.6
GTGTTGGGAAAAGGCATGCACTTTTTTTTTTTTTTT	9.34
AATATAATATTATATAGTACATATTTCTTTTATTTT [XGTACX_site22]	6.82
ATTGTGGCAATATATTGTACATGTAATATAAATATA [XGTACX_site5415]	7.06
ATATATATATATAAAGTGCAAAAATGAAAGTAAGAC [GTGCAC_site9850]	9.25
AAAAAAAAAAAAAAAGGTACAGTAAAAAATTCCTCT [XGTACX_site5947]	7.41
TTTATTTTATCATTTGCACACGCACCCCCACATAAA [CACACA_site8007]	11.5
ATCATATGTATGCATACACACAAAAAGTTATTTATA [CACACA_site6325]	7.06
AAACAAAAAATATATACACACTAAACATAAAAAAAA [CACACA_site4185]	6.86
ATGGTGCAACATTATGCACACCGTTAAATAACTAAT [CACACA_site9280]	11.8
CCAATGTTTTCTTGTGTACACATCATTAAAGAAAAA [CACACA_site5300]	7.96
TTACTTAAATATAAGTGTCCTCAAAAAAAAAAAAAA [XGTACX_site460]	6.94
GGGTTTTTTATTAATACATGCATGGAAACGCACTAT [TGCATGCA_site1000]	10.3
TAAATATAGGGTAATAGTACATAATTATATTCTTTT [XGTACX_site3883]	6.76
TTTTTTTTTTTTTTGGTGCGTTTATATATAAATATA	8.81
ATTTATATTACCCTTGCATGTAGGTGCAATTTTTTT [TGCATGCA_site757]	11
ACAAGTATTCCTTTTGCACACCTTTCTGCACCTTAT [CACACA_site3873]	11.7
ATTATTTGATTAAAGGTGCAAGGATAATAATAAAAC	10.3
TTTTTTAAATATATGGTGCATAGAAAGATATTATAC [GTGCAC_site9984]	10
TTTTATTTATCTAATTGTACTCATTCTTTTTTGATG [XGTACX_site2876]	6.88
CTGTACACTTAAACGGTGCAAAAAGAAAAAAAAGAA	10.9
AAAATCTAATATAATGCACACATAAAAAAAAATCAA [CACACA_site9211]	7.52
TAAATATATAAATACACACAAACATACATATATATA [CACACA_site4050]	7.55
TTATTATTATAAAATTGTACTTGGTATATTAACATA [XGTACX_site5829]	6.98

Sequence	gcPBM binding intensity (ln)
TGTACGTTTTATAACACACACACAAAAAAAAAAAAA [CACACA_site3875]	7.09
GGCGTATGTGTATATACACACCCACGTATATAAATA [CACACA_site7489]	7.08
CATCATCTTTTAAAGGTGCATAATAATATTGTTAAT	11.1
TTATTTTTATTATAAATTATAAAATATAAATAAATA [GTGCAC_negctrl_site616]	6.79
TATTAATTTATTTGTTGTACGTAAATATGCTTGTTT [XGTACX_site6591]	7.26
GTATATAATTTATGTGCACACACTCCTATTTTTAGC [CACACA_site49]	8.89
TGATATAAAATTAAAGTGCAAAAAAAAAATAAAAAA	8.36
AACAAAGAAAATACATGTACAAAAAATATTAACGAA [XGTACX_site287]	7.22
TTTTTTTTTTTTTTGTGTACTAATATTATAAATTTT [XGTACX_site4405]	7.01
ATTTATATATATGTATGTACGTATGTGTGTATATGT [XGTACX_site7587]	7.73
GACATATAAATATACACACATACGTAAGTATATTAA [CACACA_site1790]	6.91
CGAGCAAGACGGGGTGCACACAAACTAATATGCCGA [CACACA_site7936]	12.1
TATAATATTTGGTGCACACAAATTAACAACTGTTTA [CACACA_site3742]	11.7
TGAACATATTAAAATTGTACATATGCACAATATGTA [XGTACX_site6801]	7.44
TTTATAATTTATATCACACACATATATATATAGTAA [CACACA_site8]	7.05
TTGATTTCATTTTAAGTGCATAACTAATATTATATA [GTGCAC_site9713]	8.07
TAAAATTTAAAATATACACACAAAAAGTTATTACAA [CACACA_site4080]	6.93
AACAAGTTGCATGGTGCACACATGTATTTATATCTA [CACACA_site5414]	11.8
TTATTTACTTATTGCACACATATAAAATATATTTAT [CACACA_site3101]	7.74
ATAACATTCATATTCACACAAAAATATACTACATAG [CACACA_site4529]	7.09
AAATACTGATTTGGTTGTACATGTGCACTATATAAC [XGTACX_site3795]	11.4
AATTAATTAAATTAATGTACACATATATTTGTATTC [XGTACX_site2341]	7.14
TGTATAATATTTGGTGCACACAAATTAACAACTGTT [CACACA_site9245]	11.4
TGTCGGCTTAGATTAGTGCACTGAAAAATGAAGTAT [GTGCAC_site9919]	10.5

Sequence	gcPBM binding intensity (ln)
AAATATATGTTATATGTGCACTTTTTTTTTTTTTTT [GTGCAC_site9667]	10.4
TATATATATATGTATGCATGTTGTTTTTTATTTAAT [TGCATGCA_site343]	9.27
GTAATTTTATATGGTTGTACATATATATATATATAT [XGTACX_site6659]	9.68
TATATATATATATATGCATGTACATATATTTGTTAT [TGCATGCA_site379]	9.76
ATACTTTTATTTTTGGTGCATATATCATGTAGACGT	10.2
TGAATATTCATATGCACACAAATTAATATACATAAT [CACACA_site442]	7.03
ATGGGGAATAATGAATGTACACAAATAAAAAGTTGG [XGTACX_site4015]	7.13
CATTAATAACAAAGTTGTACAAGATAATATTATATG [XGTACX_site6832]	7.26
TTTGTTCATATTATTGTGCACTTAAACGTAACAAAA [GTGCAC_site9505]	10.2
ACCTATATAAGTTATACACACAAATATAGATATATA [CACACA_site7356]	7.06
TTTTATTTATTATTATGTACACACTATATTAAAACA [XGTACX_site1265]	7.13
TATAACACACAATGATGTACATTACATTATTTTTTA [XGTACX_site2076]	7.06
AAAAATAAGATATATACACACATATAAATATAAATA [CACACA_site7396]	6.82
TTAATTGACATAAAAAGTACTCATATAGATATGCAC [XGTACX_site6391]	8.9
TTATCTCTACAAAGTGCACACACGTAAAAACATATA [CACACA_site3957]	10.4
ATATATCATATTATAGTGCATTTATAATAATATTAT	9.33
TCTTTGTATATATGTTCATTTGTAATATATATTCAT [TGCATGCA_negctrl_site467]	7.18
GTATATGAATAATATTTTATGGTAATTTTTTTTTTT [XGTACX_negctrl_site512]	6.91
AAATATTTTTAGAGTGCATGTAATAAAAATATAATG [TGCATGCA_site19]	10.1
TTAATATTGTATCCAAGTACACAAATTATTATATTT [XGTACX_site8067]	7.11
TTATATTTAGTATATGCACACTTTATGTTTGTTATT [CACACA_site5163]	7.74
GATATATAAACATATACACACAAAAACATATTTATA [CACACA_site6734]	6.98
TATAATAATATTTATTGTACAATTAGTTTAATTCAT [XGTACX_site272]	7.08
